Common to all, as to settings: mRNA level, 48 h; actives raise or lower the signal
Read-out in assay [1]: ABC Transporter (ABCC2), ABCC2 (gene 1244)
The experiment in a line: LTEA_HepaRG_ABCC2: Life Technologies and Expression Analysis (LTEA) Assay for ABC Transporter (ABCC2) using HepaRG (AID 2283464). The gist of the method:
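HepaRG cells were plated 48 h, switched to serum-free induction medium, then exposed in duplicate for 48 h to 8 concentrations (top 100 uM, half-log steps, 0.5% DMSO). ABCC2 mRNA was measured by qRT-PCR normalized to ACTB/GAPDH/POLR2A; bidirectional fitting versus DMSO.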

Read-out in assay [2]: Broad substrate specificity ATP-binding cassette transporter ABCG2 (Homo sapiens) (UniProt Q9UNQ0)
Put plainly: LTEA_HepaRG_ABCG2: Life Technologies and Expression Analysis (LTEA) Assay for ABC Transporter (ABCG2) using HepaRG (AID 2283465). Put shortly:
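Gene expression of ABCG2 in HepaRG liver cells is quantified by qRT-PCR following 48 h exposure across an eight-point series topping at 100 uM. Values come from bidirectional fitting relative to DMSO vehicle.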

Read-out in assay [3]: ATP-citrate lyase (ACLY), ACLY (gene 47)
Put plainly: LTEA_HepaRG_ACLY: Life Technologies and Expression Analysis (LTEA) Assay for ATP-citrate lyase (ACLY) using HepaRG (AID 2283466). Put shortly:
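ACLY expression changes in human HepaRG liver cells are quantified by qRT-PCR after 48 h exposure to test chemicals (maximum 100 uM, half-log steps). Values are fitted in both directions relative to 0.5% DMSO vehicle.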

Read-out in assay [4]: Peroxisomal acyl-coenzyme A oxidase 1 (ACOX1) gene, ACOX1 (gene 51)
The experiment in a line: LTEA_HepaRG_ACOX1: Life Technologies and Expression Analysis (LTEA) Assay for Peroxisomal acyl-coenzyme A oxidase 1 (ACOX1) gene using HepaRG (AID 2283467). Put shortly:
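Human HepaRG hepatic cultures, 48 h treatment with test chemicals up to 100 uM. ACOX1 expression read by qRT-PCR relative to 0.5% DMSO vehicle.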

Read-out in assay [5]: Alkaline Phosphatase, Placental (ALPP) gene, ALPP (gene 250)
The experiment in a line: LTEA_HepaRG_ALPP: Life Technologies and Expression Analysis (LTEA) Assay for Alkaline Phosphatase, Placental (ALPP) gene using HepaRG (AID 2283468). Put shortly: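 Differentiated human HepaRG cells were plated and cultured 48 h, then exposed in duplicate for 48 h in serum-free induction medium to eight half-log concentrations from 100 uM in 0.5% DMSO. ALPP mRNA was measured by TaqMan qRT-PCR, normalized to ACTB, GAPDH, POLR2A.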

Read-out in assay [6]: Bcl-2 (BAX) gene, BAX (gene 581)
The experiment in a line: LTEA_HepaRG_BAX: Life Technologies and Expression Analysis (LTEA) Assay for Bcl-2 (BAX) gene using HepaRG (AID 2283470). The gist of the method:
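Gene expression measured by Fluidigm qRT-PCR with three housekeeping genes for normalisation. HepaRG cells, plated 48 h beforehand, treated 48 h at up to 100 uM (8-point, half-log) in 0.5% DMSO. Bidirectional fitting versus DMSO.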

Read-out in assay [7]: Alpha-fetoprotein (AFP) gene, AFP (gene 174)
The experiment in a line: LTEA_HepaRG_AFP: Life Technologies and Expression Analysis (LTEA) Assay for Alpha-fetoprotein (AFP) gene using HepaRG (AID 2283472). Put shortly: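 AFP transcript measured by TaqMan qRT-PCR with three housekeeping genes for normalization, after 48 h chemical treatment of HepaRG cells (top 100 uM, half-log steps, 0.5% DMSO). Gain or loss fitted against vehicle.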

Read-out in assay [8]: BCL2L11 (gene 10018)
The experiment in a line: LTEA_HepaRG_BCL2L11: Life Technologies and Expression Analysis (LTEA) Assay for Bcl-2 (BCL2L11) gene using HepaRG (AID 2283473). The gist of the method:
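Differentiated human HepaRG cells in serum-free induction medium were exposed in duplicate for 48 h to eight concentrations (top 100 uM, half-log steps, 0.5% DMSO). BCL2L11 mRNA was quantified by TaqMan qRT-PCR, normalized to ACTB/GAPDH/POLR2A, bidirectional fit versus DMSO.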

Read-out in assay [9]: Apolipoprotein A-V (APOA5) gene, APOA5 (gene 116519)
Put plainly: LTEA_HepaRG_APOA5: Life Technologies and Expression Analysis (LTEA) Assay for Apolipoprotein A-V (APOA5) gene using HepaRG (AID 2283474). The gist of the method: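 Differentiated human HepaRG cells were exposed in duplicate for 48 h to eight half-log concentrations from 100 uM in 0.5% DMSO. APOA5 mRNA was quantified by TaqMan qRT-PCR, normalized to ACTB, GAPDH and POLR2A, and fitted bidirectionally against DMSO.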

Read-out in assay [10]: Apoptosis regulator Bcl-2 (Homo sapiens) (UniProt P10415)
The experiment in a line: LTEA_HepaRG_BCL2: Life Technologies and Expression Analysis (LTEA) Assay for Bcl-2 gene using HepaRG (AID 2283475). Put shortly:
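qRT-PCR of BCL2 transcript, normalized to three housekeeping genes (ACTB, GAPDH, POLR2A), after 48 h chemical exposure of HepaRG cells; concentrations top 100 uM with half-log dilutions, 0.5% DMSO vehicle, duplicates; changes up or down fitted relative to vehicle.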

Read-out in assay [11]: Caspase-3 (Homo sapiens) (UniProt P42574)
The experiment in a line: LTEA_HepaRG_CASP3: Life Technologies and Expression Analysis (LTEA) Assay for cysteine-aspartic acid protease (CASP3) using HepaRG (AID 2283477). The gist of the method:
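Differentiated human HepaRG cells in serum-free induction medium were exposed 48 h to 8-point half-log concentrations from 100 uM (0.5% DMSO vehicle). CASP3 mRNA was measured by qRT-PCR, normalised to ACTB, GAPDH and POLR2A, with bidirectional fitting against DMSO.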

Read-out in assay [12]: Cytochrome P450 (CYP24A1), CYP24A1 (gene 1591)
The experiment in a line: LTEA_HepaRG_CYP24A1: Life Technologies and Expression Analysis (LTEA) Assay for Cytochrome P450 (CYP24A1) using HepaRG (AID 2283478). Put shortly:
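Differentiated HepaRG cells, pre-cultured 48 h, were exposed in duplicate for 48 h in serum-free induction medium to 8 half-log concentrations (top 100 uM, 0.5% DMSO). CYP24A1 mRNA was quantified by TaqMan qRT-PCR, normalized to ACTB/GAPDH/POLR2A, fitted bidirectionally versus DMSO.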

Read-out in assay [13]: Cytochrome P450 (CYP1A2), CYP1A2 (gene 1544)
Put plainly: LTEA_HepaRG_CYP1A2: Life Technologies and Expression Analysis (LTEA) Assay for Cytochrome P450 (CYP1A2) using HepaRG (AID 2283479). The gist of the method: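 Differentiated human HepaRG cells in serum-free induction medium were exposed in duplicate for 48 h to 8-point half-log concentrations up to 100 uM in 0.5% DMSO. CYP1A2 mRNA measured by qRT-PCR, normalized to ACTB, GAPDH, POLR2A; bidirectional fit vs DMSO.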

Read-out in assay [14]: cysteine-aspartic acid protease (CASP8), CASP8 (gene 841)
The experiment in a line: LTEA_HepaRG_CASP8: Life Technologies and Expression Analysis (LTEA) Assay for cysteine-aspartic acid protease (CASP8) using HepaRG (AID 2283480). The gist of the method: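 Concentration-response in duplicate up to 100 uM (half-log steps, 0.5% DMSO) on differentiated HepaRG cultures for 48 h. Expression change of CASP8 mRNA is determined by TaqMan qRT-PCR with housekeeping-gene normalization.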

Read-out in assay [15]: Cytochrome P450 (CYP2B6), CYP2B6 (gene 1555)
Put plainly: LTEA_HepaRG_CYP2B6: Life Technologies and Expression Analysis (LTEA) Assay for Cytochrome P450 (CYP2B6) using HepaRG (AID 2283481). The gist of the method:
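Differentiated HepaRG cells, serum-free induction medium, exposed 48 h in duplicate to 8-point half-log concentrations from 100 uM in 0.5% DMSO. CYP2B6 mRNA by qRT-PCR, normalized to ACTB, GAPDH, POLR2A; bidirectional fit versus DMSO.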

Read-out in assay [16]: Cytochrome P450 2C19 (Homo sapiens) (UniProt P33261)
The experiment in a line: LTEA_HepaRG_CYP2C19: Life Technologies and Expression Analysis (LTEA) Assay for CYP2C19 using HepaRG (AID 2283482). The gist of the method: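 Differentiated human HepaRG cells were exposed for 48 h in serum-free induction medium to 8 concentrations (top 100 uM, half-log steps, 0.5% DMSO). CYP2C19 mRNA was measured by qRT-PCR, normalized to ACTB/GAPDH/POLR2A, and fitted bidirectionally against DMSO.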

Read-out in assay [17]: CYP2C8 (gene 1558)
Put plainly: LTEA_HepaRG_CYP2C8: Life Technologies and Expression Analysis (LTEA) Assay for CYP2C8 using HepaRG (AID 2283483). Put shortly: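 This is a transcriptional endpoint in HepaRG cultures: 48 h exposure, highest concentration 100 uM. CYP2C8 mRNA is quantified by TaqMan qRT-PCR.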

Read-out in assay [18]: CYP2C9 (gene 1559)
The experiment in a line: LTEA_HepaRG_CYP2C9: Life Technologies and Expression Analysis (LTEA) Assay for CYP2C9 using HepaRG (AID 2283484). The gist of the method:
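Eight-point concentration-response (highest 100 uM, half-log dilutions) in HepaRG cells for 48 h; CYP2C9 expression by qRT-PCR normalized to ACTB, GAPDH, POLR2A. Bidirectional fit, DMSO baseline.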

Read-out in assay [19]: CYP2E1 (gene 1571)
The experiment in a line: LTEA_HepaRG_CYP2E1: Life Technologies and Expression Analysis (LTEA) Assay for CYP2E1 using HepaRG (AID 2283485). The gist of the method:
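CYP2E1 transcript measured by Fluidigm qRT-PCR against three housekeeping genes in human HepaRG cells treated 48 h (top 100 uM, half-log steps, 0.5% DMSO vehicle). Gain or loss fitted relative to DMSO baseline.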

Read-out in assay [20]: CYP4A11 (gene 1579)
Put plainly: LTEA_HepaRG_CYP4A11: Life Technologies and Expression Analysis (LTEA) Assay for CYP4A11 using HepaRG (AID 2283486). The gist of the method: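 Differentiated HepaRG cells, serum-free induction medium, exposed 48 h in duplicate to 8-point half-log series from 100 uM in 0.5% DMSO. CYP4A11 mRNA measured by qRT-PCR, normalized to ACTB, GAPDH, POLR2A; bidirectional fit versus DMSO.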

We go through seven molecules from PubChem BioAssay (EPA / NIEHS).

The structures appear in SMILES notation. Active and inactive are the calls of the source. How the source made its calls: active means hit-call score of the fitted dose curve at least 0.9, where 1 is the maximum; inactive means score below 0.9.

Sequence of Caspase-3 (Homo sapiens) (P42574 whole entry, looked up): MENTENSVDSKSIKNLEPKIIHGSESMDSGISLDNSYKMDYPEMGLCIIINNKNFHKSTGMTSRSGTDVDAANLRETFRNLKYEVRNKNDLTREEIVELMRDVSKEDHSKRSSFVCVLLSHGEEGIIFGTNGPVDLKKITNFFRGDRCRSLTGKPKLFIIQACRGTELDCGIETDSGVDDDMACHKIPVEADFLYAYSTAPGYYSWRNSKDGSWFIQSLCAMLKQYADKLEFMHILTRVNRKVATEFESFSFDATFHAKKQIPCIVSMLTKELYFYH
Sequence of Broad substrate specificity ATP-binding cassette transporter ABCG2 (Homo sapiens) (Q9UNQ0 whole entry, looked up): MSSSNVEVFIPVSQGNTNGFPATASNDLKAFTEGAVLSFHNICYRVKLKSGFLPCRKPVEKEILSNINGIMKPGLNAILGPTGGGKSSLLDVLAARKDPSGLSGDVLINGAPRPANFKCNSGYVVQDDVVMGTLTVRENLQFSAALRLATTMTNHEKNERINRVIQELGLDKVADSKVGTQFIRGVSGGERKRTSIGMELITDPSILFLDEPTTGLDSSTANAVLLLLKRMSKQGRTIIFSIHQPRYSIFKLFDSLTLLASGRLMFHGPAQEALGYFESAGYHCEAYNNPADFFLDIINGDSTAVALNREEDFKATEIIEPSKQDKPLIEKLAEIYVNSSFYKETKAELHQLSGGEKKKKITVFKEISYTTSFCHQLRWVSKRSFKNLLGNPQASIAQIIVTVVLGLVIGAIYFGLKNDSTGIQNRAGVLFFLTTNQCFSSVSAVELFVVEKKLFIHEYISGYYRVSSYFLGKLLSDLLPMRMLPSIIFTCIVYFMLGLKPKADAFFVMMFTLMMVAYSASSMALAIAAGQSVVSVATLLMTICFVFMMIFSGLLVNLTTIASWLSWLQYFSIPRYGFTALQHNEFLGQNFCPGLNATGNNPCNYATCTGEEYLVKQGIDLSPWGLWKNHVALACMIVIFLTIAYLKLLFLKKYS
Sequence of Apoptosis regulator Bcl-2 (Homo sapiens) (P10415 whole entry, looked up): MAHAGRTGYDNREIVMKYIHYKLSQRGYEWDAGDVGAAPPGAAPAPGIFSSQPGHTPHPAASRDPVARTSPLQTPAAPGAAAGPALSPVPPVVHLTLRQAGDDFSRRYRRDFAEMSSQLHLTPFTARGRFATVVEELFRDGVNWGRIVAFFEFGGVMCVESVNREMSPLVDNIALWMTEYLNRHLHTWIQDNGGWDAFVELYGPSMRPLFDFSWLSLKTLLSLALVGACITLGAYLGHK
Sequence of Cytochrome P450 2C19 (Homo sapiens) (P33261 whole entry, looked up): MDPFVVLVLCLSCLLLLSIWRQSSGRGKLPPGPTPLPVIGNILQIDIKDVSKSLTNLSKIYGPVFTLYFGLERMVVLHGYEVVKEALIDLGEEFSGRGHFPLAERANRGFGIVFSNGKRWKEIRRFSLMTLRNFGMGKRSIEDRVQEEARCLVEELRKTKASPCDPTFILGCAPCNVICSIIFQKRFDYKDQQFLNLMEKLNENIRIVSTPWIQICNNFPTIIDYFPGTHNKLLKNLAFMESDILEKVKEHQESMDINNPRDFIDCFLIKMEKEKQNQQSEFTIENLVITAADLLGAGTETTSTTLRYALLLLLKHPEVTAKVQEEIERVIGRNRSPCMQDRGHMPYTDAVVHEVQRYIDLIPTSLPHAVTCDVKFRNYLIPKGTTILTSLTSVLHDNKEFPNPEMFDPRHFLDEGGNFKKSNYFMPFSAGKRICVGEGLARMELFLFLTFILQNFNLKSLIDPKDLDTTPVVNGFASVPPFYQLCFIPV

Turning to `O=C(N[C@H]1CN2CCC1CC2)c1ccc2c(c1)OCCO2`, the call in [1], in assay [2], in assay [3], in assay [4], in assay [5] and in assay [6] was inactive. For the same molecule, the result in assay [7], in [8], in assay [9], in [10], in assay [11] and in assay [12] was inactive. The molecule was called inactive in assay [13], in assay [14], in assay [15], in assay [16], in assay [17] and in assay [18]. In addition, the call in assay [19] and in assay [20] was inactive.
Consider `CN(C)C(=S)S`, for which the result in [1], in assay [2], in assay [3], in assay [4], in assay [5] and in assay [6] was inactive. The call in [7], in assay [8], in assay [9], in assay [10], in assay [11] and in [12] was inactive. Besides, the molecule was called inactive in [14], in assay [16], in [17], in assay [18], in assay [19] and in assay [20]. The values for the AC50 in assay [13] and in assay [15] were 72.3 µM (active) and 29.7 µM (active), respectively.
As to `Clc1cccc(Cl)c1Cl`, the outcome in [1], in assay [2], in [3], in [4], in assay [5] and in assay [6] was inactive. The molecule was classed as inactive in assay [7], in assay [8], in assay [9], in assay [10], in [11] and in assay [12]. In addition, the outcome in assay [13], in assay [14], in assay [15], in [16], in assay [17] and in assay [18] was inactive. For the same molecule, the outcome in assay [19] and in [20] was inactive.
With `CC(C)O.CC(C)O.OCCN(CCO)CCO.OCCN(CCO)CCO.[Ti]`, the molecule was classed as inactive in [1], in [2], in assay [3], in [4], in assay [5] and in assay [6]. The call in assay [7], in assay [8], in assay [9], in assay [10], in assay [11] and in [12] was inactive. Besides, the call in assay [13], in assay [14], in [16], in [17], in assay [18] and in [20] was inactive. In addition, the AC50 in assay [19] is 50 µM (active).
On to `Oc1c(Cl)cc(Cl)cc1Cl`, for which the call in [1], in assay [2], in assay [3], in [4], in assay [5] and in assay [6] was inactive. For the same molecule, the molecule was classed as inactive in assay [7], in assay [8], in assay [9], in [10] and in [11]. Further, the concentration at half-maximal activity (AC50) in assay [14] was 50 µM (active).
`Cc1cc(C)cc(C)c1`: the call in assay [1], in [2], in assay [3], in [4], in [5] and in assay [6] was inactive. Moreover, the call in [7], in assay [8], in [9], in assay [10], in assay [11] and in assay [12] was inactive. In addition, the result in [13], in assay [14], in [15], in assay [16], in assay [17] and in assay [18] was inactive. In addition, the molecule was classed as inactive in [19] and in assay [20].
With `COc1ccccc1N`, the molecule was called inactive in [1], in [2], in [3], in assay [4], in assay [5] and in assay [6]. In addition, the result in [7], in assay [8], in [9], in [10], in assay [11] and in [12] was inactive. For the same molecule, the molecule was called inactive in [13], in [14], in [16], in assay [17], in assay [18] and in assay [19]. Moreover, in [20], the call was inactive. Also, the half-maximal activity concentration (AC50) in assay [15] was 24.3 µM (active).
